Screening results as filed in PubChem.
G9a block = G9a (human) methyltransferase inhibition | Q96KQ7 | G9a H3K9 monomethylation, AlphaScreen, 2 h | Potency, µM (series often up to 102 µM), most hits filed as inhibitors | 350,000 compounds, 8.8% hits; also: nearly all actives have a fitted effect of over 75% in size
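G9a (20 nM) preincubated 15 min RT with compounds, then 500 nM biotinylated H3K9 peptide and 20 uM SAM added; 2 h RT reaction. Monomethyl-H3K9 product detected by AlphaScreen with anti-H3K9me1 antibody, streptavidin donor and anti-rabbit IgG acceptor beads.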
TDP1 inh = TDP1 (human) enzyme inhibition | Q9NUW8 | Potency, µM (series often up to 130 µM), actives largely listed as inhibitors | recombinant TDP1, AlphaScreen DNA substrate cleavage | 350,000 compounds, 0.28% hits; also: nearly all actives have a fitted effect of over 40% in size
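Recombinant human Tdp1 (E. coli-expressed, 1 nM final) preincubated with compounds 15 min at room temperature, then 5'-biotin/3'-phosphotyrosine-FITC DNA substrate (15 nM final) added for 5 min. AlphaScreen beads (10 ug/ml final) added 10 min; cleavage lowers signal.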
HP1b binding inh = HP1-beta chromodomain-methylated histone interaction inhibition; P83916; AlphaScreen HP1-beta / biotin-H3K9me3 peptide binding; Potency, µM (titrated, usually from 114 µM), most hits filed as inhibitors; 390,000 compounds, 0.56% hits; AID 540317; also: nearly all actives have a fitted effect of over 70% in size
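HP1-beta protein (50 nM final) preincubated 30 min at room temperature with biotinylated H3(1-18)K9me3 peptide (50 nM) in PBS pH 7.4, 0.01% Tween-20, then compound added for 30 min. AlphaScreen streptavidin donor/nickel chelate acceptor beads (10 ug/mL final), 30 min dark, luminescence read.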
JMJD2A Tudor inh = blocks the human JMJD2A Tudor domain. 390,000 compounds, 4.4% hits. AlphaScreen JMJD2A-Tudor / H3K4me3 peptide binding. O75164. Potency, µM (top dose mostly 114 µM), most hits filed as inhibitors; also: nearly all actives have a fitted effect of over 50% in size
Sfp PPTase inh = blocks B. subtilis Sfp PPTase activity | Q9F4F7 | Biochemical Sfp PPTase activity, qHTS | Potency, µM, most hits filed as inhibitors | 310,000 compounds, 3.5% hits;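 also: the enzyme is Sfp with the accession as filed and its product quenches rhodamine fluorescence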
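Compounds were incubated with enzyme (final 15 nM) for 15 min at room temperature before substrate addition started the reaction. Fluorescence at 525 nm excitation, 598 nm emission was recorded immediately and after 30 minutes.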
BAZ2B inh = BAZ2B (human) inhibition | AlphaScreen BAZ2B-H3K14Ac peptide displacement | 360,000 compounds, 4.4% hits | Q9UIF8 | Potency, µM (series often up to 114 µM), actives largely listed as inhibitors | AID 504333; also: nearly all actives have a fitted effect of over 60% in size
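Compounds, titrated to a top concentration of 110 uM, were incubated 30 min at room temperature with preformed BAZ2B/acetyl-K14 H3 peptide complex (50 nM each). Proximity signal was measured by AlphaScreen after 20 min with beads.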
Large screens that a line does not name were inactive. A selection: hits, their analogues and other compounds. The true share with any hit is near 12%. Calls follow the shape of the dose curve; as a rule, active = well fitted curve in the direction sought with a large enough effect; inconclusive = small, poorly fitted or top-dose-only effect, or another doubt; inactive = no such curve, though single readings can be large; an effect the other way counts as inactive or inconclusive.

CCCCCOc1ccc(CSc2n[nH]c(C)n2)cc1	JMJD2A Tudor inh inconclusive (no result: G9a block)
NC(N)=N/N=C(\N=Nc1ccccc1)c1ccc(Cl)cc1	HP1b binding inh inconclusive, JMJD2A Tudor inh 22µM (no result: G9a block, TDP1 inh, Sfp PPTase inh, BAZ2B inh)
COc1ccccc1-n1cc(-c2ccc(Br)cc2)[nH]c1=S	JMJD2A Tudor inh inconclusive (no result: TDP1 inh)
O=C(CN1CCN(c2ccccc2)CC1)N1CCc2[nH]c3ccccc3c2C1	G9a block inconclusive, JMJD2A Tudor inh inconclusive, BAZ2B inh 50µM
O=C(c1ccc(F)cc1)N1CCOCC1	none
O=C(OCC(=O)N1CCCC1)c1ccccc1O	none
CC(=C\C(=O)O)/C(=C/c1ccco1)C(=O)O	G9a block 45µM, TDP1 inh inconclusive
CN(C)S(=O)(=O)c1cc(NC(=O)CN2CCN(c3ccccc3F)CC2)ccc1Cl	none
O=C1C2C3C=CC(C3)C2C(=O)N1c1ccc2ccccc2c1 (stereo not given)	none (no result: TDP1 inh)
Cc1cc2nc(/C(C#N)=C\c3ccc(-c4ccccc4C(=O)O)o3)[nH]c2cc1C	G9a block inconclusive, BAZ2B inh inconclusive (no result: TDP1 inh)
COc1cc(OC)c(NS(=O)(=O)c2c(C)[nH]c(=O)[nH]c2=O)cc1Cl	none (no result: TDP1 inh)
CC(C)(C)NC(=O)NC(=O)CN1CCN(S(=O)(=O)c2ccc3c(c2)CCCC3)CC1	G9a block 45µM (no result: Sfp PPTase inh)
CC(Sc1nc(N)cc(=O)[nH]1)C(=O)NCC(=O)Nc1ccc(F)c(F)c1F (stereo not given)	none (no result: Sfp PPTase inh)
CC(C)(C)NC(=O)COc1ccc(CNCc2cccnc2)cc1	JMJD2A Tudor inh 89µM, BAZ2B inh inconclusive
CCOC(=O)C(CC)Sc1nnc2cc(C)c3ccccc3n12 (stereo not given)	none (no result: G9a block, TDP1 inh, Sfp PPTase inh, BAZ2B inh)
CC(C)CCN(C(=O)Nc1ccc(Cl)c(Cl)c1)C1CCN(C(C)C)CC1	none (no result: Sfp PPTase inh)
CC(C)CCCC(C)N (stereo not given)	none (no result: HP1b binding inh, JMJD2A Tudor inh, BAZ2B inh)
Cc1cc(Cl)c(OCCCN(C)C)c(Br)c1	G9a block 11µM, HP1b binding inh inconclusive, JMJD2A Tudor inh 8.9µM
CSc1sc(-c2n[nH]c(=S)n2C)c2c1C=CCC2	JMJD2A Tudor inh inconclusive, Sfp PPTase inh 50µM, BAZ2B inh inconclusive (no result: G9a block)
COc1cc(NC(=O)NCCN2CCN(c3ccc(Cl)cc3)CC2)ccc1C	G9a block inconclusive, BAZ2B inh inconclusive
CC1CC2(CCCCC2)N2C(=O)C(=O)c3cccc1c32 (stereo not given)	G9a block 71µM, HP1b binding inh inconclusive, JMJD2A Tudor inh inconclusive, BAZ2B inh inconclusive
O=C(c1cccs1)n1nc(-c2cccnc2)nc1NCc1ccco1	BAZ2B inh inconclusive
O=C1NC(c2ccc(Br)cc2)Nc2sc3c(c21)CCC3 (stereo not given)	G9a block inconclusive, JMJD2A Tudor inh inconclusive, Sfp PPTase inh 40µM
O=C(COC(=O)c1cc(-c2ccccc2Cl)nc2ccccc12)Nc1ncc(C(F)(F)F)cc1Cl	HP1b binding inh inconclusive, JMJD2A Tudor inh inconclusive, Sfp PPTase inh 39.8µM, BAZ2B inh inconclusive (no result: TDP1 inh)
CCCCn1c(N)c(N(CCOC)C(=O)c2cnc(C)cn2)c(=O)[nH]c1=O	G9a block 40µM (no result: Sfp PPTase inh)
CCN(C(=O)N1CCOCC1)c1ccccc1	none (no result: TDP1 inh)
CCc1ccccc1OC[C@@H](O)CN[C@H]1CCCc2ccccc21	G9a block 4µM, JMJD2A Tudor inh 40µM, Sfp PPTase inh 50µM, BAZ2B inh inconclusive
O=C1c2cccc3c([N+](=O)[O-])ccc(c23)C(=O)N1O	G9a block inconclusive, JMJD2A Tudor inh inconclusive, BAZ2B inh 50µM (no result: TDP1 inh)
Cn1nc(C(=O)Nc2c(-c3ccccc3)nc3sccn23)c2ccccc2c1=O	Sfp PPTase inh 40µM, BAZ2B inh inconclusive
N#CCCN(CC#Cc1ccccc1)OCc1ccccc1	none (no result: G9a block, HP1b binding inh, JMJD2A Tudor inh, BAZ2B inh)
Cc1ccc2c(c1)C(=O)C(=O)N2Cc1ccccc1	HP1b binding inh inconclusive, JMJD2A Tudor inh inconclusive (no result: G9a block, Sfp PPTase inh, BAZ2B inh)
Cc1cc(C)c2c(n1)SCCN2C(=O)Nc1ccc(C(=O)Nc2ccc(C(C)C)cc2)cc1	none (no result: Sfp PPTase inh)
CCNC(=O)/C=C1\NC(C)(C)Cc2c1ccc1ccccc21	G9a block 11.2µM
COc1cccc2cc(C(=O)Nc3ccccc3Cl)/c(=N/NS(=O)(=O)c3ccccc3)oc12	none
